# Measured values: PubChem BioAssay (EPA / NIEHS)
# Calls of active or inactive are those of the source. How the source made its calls: active means hit-call score of the fitted dose curve at least 0.9, where 1 is the maximum; inactive means score below 0.9.
# Assay: BSK_BE3C_SRB: Viability Assessment in the BioMAP Diversity Plus: BE3C Assay (AID 2283028);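 on AC50: fitted both ways so AC50 may mark signal gain or loss versus DMSO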
# Conditions: primary human bronchial epithelial cells
# Experimental: BSK_BE3C is a cell-based, multiplexed-readout assay that uses bronchial epithelial cell, a human lung primary cell, with measurements taken at 24 hours after chemical dosing in a 96-well plate.BSK_BE3C_SRB is an assay component measured in the BSK_BE3C assay. It measures 0.1% sulforhodamine related to cell death using Sulforhodamine staining technology.Data from the assay component BSK_BE3C_SRB was analyzed into 1 assay endpoint. This assay endpoint, BSK_BE3C_SRB, was analyzed with bidirectional fitting relative to DMSO as the negative control and baseline of activity. Using a type of viability reporter, gain or loss-of-signal activity can be used to understand changes in the signaling. Furthermore, this assay endpoint can be referred to as a primary readout, because this assay has produced multiple assay endpoints where this one serves a signaling function. To generalize the intended target to other relatable targets, this assay endpoint is annotated to the cell morphology intended target family, where the subfamily is cell conformation.
# The levels of cell surface (or secreted, indicated by the prefix "s") biomarker endpoints were measured by ELISA. Overt cytotoxicity to cells in confluent adherent cultures (all systems other than the BT system) was assessed by measuring total protein levels using sulforhodamine B (SRB) staining in parallel cultures at the time of biomarker measurements, indicated as SRB endpoints. For proliferation assays for adherent cell types, individual cell types are cultured at sub-confluence and relative cell numbers quantified by SRB staining at time points optimized for each system (48 h: 3C and CASM3C systems; 72 h: BT and HDF3CGF systems; 96 h: SAg system). SRB was performed by staining cells with 0.1% SRB after fixation with 10% TCA and reading wells at 560 nm.Viability and proliferation of PBMC (T cells) was quantified by Alamar Blue reduction for the SAg and BT systems. For PBMC viability (referred to as PBMC Cytotoxicity within the assay endpoint names), cells were plated (75,000/well in a 96-well plate) and then chemical samples added for 1 h before addition of activators, SEB and TSST-1 (20 ng/mL final concentration each). Cells were incubated for 90 h. Then, Alamar Blue (20 uL/well) (Invitrogen, Cat DAL1100) was added for 6 h, and the plates were read with a fluorescence microplate reader at 546/580 nm (excitation/emission). For PBMC proliferation, cells were plated and activated as above but incubated for only 16 h prior to addition of Alamar Blue. Plates were read after 6 h.
SMILES,outcome,AC50
CC(C)(C)c1cc([N+](=O)[O-])cc(C(C)(C)C)c1O,inactive,
CC(C)O.CC(C)O.OCCN(CCO)CCO.OCCN(CCO)CCO.[Ti],inactive,
CCCCOC(=O)COC(=O)c1ccccc1C(=O)OCCCC,inactive,
CCOP(=O)(OCC)OC(=CCl)c1ccc(Cl)cc1Cl,inactive,
Clc1cccc(Cl)c1,inactive,
O=C(Cc1ccccc1)OCCc1ccccc1,inactive,
Cc1c([N+](=O)[O-])c(C)c([N+](=O)[O-])c(C(C)(C)C)c1[N+](=O)[O-],inactive,
N#CCCC(Br)(C#N)CBr (stereo not given),,20 µM (active)
CC(C)(C)c1ccccc1O,inactive,
CC(C)(COCC1CO1)COCC1CO1 (stereo not given),inactive,
OC(Cc1ccccc1Cl)(Cn1cncn1)C1(Cl)CC1 (stereo not given),inactive,
O=S(=O)(c1ccc(Cl)cc1)c1cc(Cl)c(Cl)cc1Cl,inactive,
Cc1cc(C(C)(C)c2ccc(O)c(C)c2)ccc1O,inactive,
OCCN(CCO)CCO,inactive,
O=S(=O)(C(Cl)(Cl)Cl)C(Cl)(Cl)Cl,,4.45 µM (active)
NC(=O)CCl,inactive,
CCOC(=O)CC(=O)CCl,inactive,
CC1(C)[C@H](C(=O)O[C@H](C#N)c2cccc(Oc3ccccc3)c2)[C@@H]1/C=C(\Cl)C(F)(F)F,inactive,
CCCCN(CCCC)C(=S)[S-].CCCCN(CCCC)C(=S)[S-].[Ni+2],inactive,
Nc1ccc(N)cc1,inactive,

SMILES,outcome,AC50
Nc1c(Oc2ccccc2)cc(O)c2c1C(=O)c1ccccc1C2=O,inactive,
CCCCCCCCCCCCN(C)C,inactive,
Cc1ccccc1OP(=O)(Oc1ccccc1)Oc1ccccc1,inactive,
Cc1ccc(OP(=O)(Oc2ccc(C)cc2C)Oc2ccc(C)cc2C)c(C)c1,inactive,
O=C(CCl)NCO,inactive,
Cc1cc(C)cc(C)c1,inactive,
c1ccc(-c2cccc(-c3ccccc3)c2)cc1,inactive,
CC(C)=CC1C(C(=O)OCc2cccc(Oc3ccccc3)c2)C1(C)C (stereo not given),inactive,
O=C1C=CC(=O)c2ccccc21,,3.8 µM (active)
O=c1oc2ccccc2c(O)c1C(CC(O)c1ccc(-c2ccc(Br)cc2)cc1)c1ccccc1 (stereo not given),,5.05 µM (active)
COCC(=O)N(c1c(C)cccc1C)[C@H](C)C(=O)OC,inactive,
Clc1cccc(Cl)c1Cl,inactive,
COc1ccccc1N,inactive,
Oc1cc(Cl)c(Cl)cc1Cl,inactive,
CCOP(=S)(OCC)OP(=S)(OCC)OCC,inactive,
O=[N+]([O-])c1cccc2ccccc12,inactive,
CCOC(=O)CCN(SN(C)C(=O)Oc1cccc2c1OC(C)(C)C2)C(C)C,inactive,
C#CCOC(=O)/C=C(C)/C=C/CC(C)CCCC(C)C (stereo not given),inactive,
C[C@]12CC[C@@H](O)C[C@@H]1CC[C@@H]1[C@@H]2CC[C@]2(C)C(=O)CC[C@@H]12,inactive,
CCOP(=O)(OCC)SCCSCC,inactive,
